In the library only some 4.5% were active in any assay of this set; here they are far more common.
CSC inhib: cancer stem cell viability inhibitors, primary screen, luminescence; cancer stem cell-like cells viability; inhibition, % at 7.5 µM; AID 2717, 2010; 300,000 compounds, 1.1% hits; in the data active means inhibition above about 75%; tested in HMLE shEcad cells
Gli-Sufu block: Gli-Sufu pathway antagonists, primary screen, luciferase luminescence, Sufu-KO-LIGHT cells, uHTS; Sufu-KO-LIGHT fibroblasts, Gli luciferase reporter luminescence; inhibition, % at 5 µM; 340,000 compounds, 0.74% hits; AID 588413, 2011;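 active means inhibition above about 55%, limit read from the data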
aSyn UTR inh: MLPCN primary screen, SNCA 5' untranslated region; alpha-synuclein 5'UTR reporter, inhibitor activity; inhibition, % (tested at 7.5 µM); 300,000 compounds, 0.82% hits; in the data active means inhibition above about 60%;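 further: H4 neuroglioblastoma cells stably carrying SNCA 5'UTR luciferase fusion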
Jurkat NFkB inh: inhibitors of induced NF-kB luciferase reporter, primary screen, TCR NF-kB activation inhibitor project, cell-based, luminescence, uHTS; Jurkat, PMA/ionomycin-induced NF-kB luciferase reporter; inhibition, % at 4 µM; AID 435003, 2010; 330,000 compounds, 0.53% hits; in the data active means inhibition above about 50%
Mdm2-MdmX inh: inhibitors of human Mdm2-MdmX association, primary screen, cell-based, luminescence, split luciferase, SaOS-2, uHTS; Protein Mdm4 (Homo sapiens) + E3 ubiquitin-protein ligase Mdm2 (Homo sapiens), …; SaOS-2 split-luciferase Mdm2/MdmX complementation; inhibition, % at 8 µM; 330,000 compounds, 3% hits; AID 485346, 2010;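 active means inhibition of at least 50% at 8 µM in the primary screen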
Target sequence (O15151 whole entry, looked up): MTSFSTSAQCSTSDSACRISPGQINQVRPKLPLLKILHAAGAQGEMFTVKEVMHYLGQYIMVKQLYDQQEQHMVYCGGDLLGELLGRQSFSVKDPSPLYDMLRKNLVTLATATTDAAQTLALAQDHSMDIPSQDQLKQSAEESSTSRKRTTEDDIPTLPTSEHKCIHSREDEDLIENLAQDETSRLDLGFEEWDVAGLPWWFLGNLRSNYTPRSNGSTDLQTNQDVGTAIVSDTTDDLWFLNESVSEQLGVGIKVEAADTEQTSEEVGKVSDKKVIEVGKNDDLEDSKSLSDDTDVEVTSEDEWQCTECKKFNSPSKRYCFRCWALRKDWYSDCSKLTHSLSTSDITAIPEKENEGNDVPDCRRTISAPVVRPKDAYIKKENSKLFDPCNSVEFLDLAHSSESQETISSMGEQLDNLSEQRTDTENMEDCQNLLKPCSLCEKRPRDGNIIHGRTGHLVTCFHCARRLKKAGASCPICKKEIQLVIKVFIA
Target sequence (Q00987 whole entry, looked up): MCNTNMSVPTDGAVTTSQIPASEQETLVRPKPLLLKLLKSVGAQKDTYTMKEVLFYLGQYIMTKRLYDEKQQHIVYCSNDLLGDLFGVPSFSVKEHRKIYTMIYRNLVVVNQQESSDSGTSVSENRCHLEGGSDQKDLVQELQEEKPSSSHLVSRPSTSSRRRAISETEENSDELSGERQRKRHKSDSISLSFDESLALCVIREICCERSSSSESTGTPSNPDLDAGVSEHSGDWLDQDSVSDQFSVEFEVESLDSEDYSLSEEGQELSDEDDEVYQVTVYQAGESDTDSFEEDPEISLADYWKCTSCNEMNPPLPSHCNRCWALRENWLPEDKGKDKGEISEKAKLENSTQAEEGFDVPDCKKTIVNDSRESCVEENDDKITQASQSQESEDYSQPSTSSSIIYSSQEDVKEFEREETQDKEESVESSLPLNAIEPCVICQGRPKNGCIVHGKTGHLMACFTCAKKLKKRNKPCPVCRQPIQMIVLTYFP
697 NFkB inh: inhibitors of PMA/ionomycin-induced NF-kB reporter, 697 cells, primary screen, B-cell NF-kB inhibitor project, cell-based, luminescence, uHTS; AID 435022, 2010; 697 B-cell NF-kB luciferase reporter, 16 h; 330,000 compounds, 0.33% hits; inhibition, % at 4 µM; in the data active means inhibition above about 35%
Gli-Sufu confirm: Gli-SUFU pathway antagonists, confirmation, single concentration, luciferase luminescence, Sufu-KO-LIGHT cells; shares compounds with Gli-Sufu block; Gli luciferase reporter; inhibition, % at 5 µM; 2,500 compounds, 40% hits;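 active means mean inhibition at 5 µM reaching about 45%, limit read from the data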
SufuKO cytotox: cytotoxicity in Sufu-KO-LIGHT cells, confirmation, cytotoxicity control for Gli-SUFU antagonist project, cell-based, ATP luminescence, single concentration; shares compounds with Gli-Sufu block; cytotoxicity, % at 5 µM; 2,500 compounds, 32% hits; AID 651994, 2013;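 active means mean cytotoxicity at 5 µM above about 25%, limit read from the data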;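 further: cells exposed to compound overnight for roughly 16 to 18 hours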
Wnt3a counter: Wnt3a reporter signal inhibition, confirmation, counter-screen for Gli-SUFU antagonist project, Wnt-LIGHT cells, luminescence, single concentration; inhibition, % at 6.25 µM; shares compounds with Gli-Sufu block; Wnt3a-driven luciferase reporter; 2,500 compounds, 20% hits;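 active means mean inhibition above about 25%, limit read from the data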
Each line names hits and unclear results; the compound was inactive in the other large screens (follow-up assays come after a bar, where shown).

O=C(NCc1cccc(Cl)c1)c1cc(COc2ccc3ncccc3c2)on1	none
CCc1ccc(-c2cc(C)no2)cc1S(=O)(=O)N1CCOc2ccccc21	none
Nc1ccc(N=Nc2ccccc2)c(N)n1	none (no result: CSC inhib)
CC(=O)N1c2ccc(S(=O)(=O)N3CCC(C(=O)N4CCN(c5cccc(C(F)(F)F)c5)CC4)CC3)cc2CC1C (centres undefined)	Gli-Sufu block 74 | Gli-Sufu confirm 81 | SufuKO cytotox 34 | Wnt3a counter inactive
CCCn1c(N2CCN(C(=O)NCc3ccccc3)CC2)nc2ccccc21	Gli-Sufu block 56.6 | Gli-Sufu confirm inactive | SufuKO cytotox inactive | Wnt3a counter inactive
CC(CCCC(C)(C)O)NC(=O)c1cc(COc2ccc3ncccc3c2)on1 (centres undefined)	none | Gli-Sufu confirm 56.3 | SufuKO cytotox inactive | Wnt3a counter 31.1
O=C(/C=C\c1ccco1)Nc1nc(-c2ccccc2)cs1	none (no result: CSC inhib)
Cc1ccc(CS(=O)(=O)CCC(=O)NCc2ccccc2Cl)cc1	none | Gli-Sufu confirm inactive | SufuKO cytotox inactive | Wnt3a counter inactive
COc1ccc2c(c1)C1C=CCC1C(c1cc3c(cc1Br)OCO3)N2 (centres undefined)	none
CCc1ccc(N/C(=N/c2nc(C)cc(C)n2)NC(C)=O)cc1	none
CCN1CCN(C(=O)/C=C/c2ccc(OC)cc2)CC1	Gli-Sufu block 60.0 | Gli-Sufu confirm inactive | SufuKO cytotox 26.8 | Wnt3a counter inactive
CCC1CCCCN1C(=O)CCc1nnc(Cc2cc(OC)ccc2OC)o1 (centres undefined)	none
O=S(=O)(/N=C(/c1ccc(F)cc1)N1CCCCC1)c1ccc(Cl)cc1	none
Cc1cc(NC(=O)Cc2ccccc2)c2ccccc2n1	Gli-Sufu block 66.1 | Gli-Sufu confirm 58.9 | SufuKO cytotox 36.8 | Wnt3a counter 30.4
Cc1c(C(=O)N2CCN(Cc3ccccc3)CC2)oc2c1C(=O)CC(C)(C)C2	none | Gli-Sufu confirm inactive | SufuKO cytotox inactive | Wnt3a counter inactive
O=C(Nc1cccc(NC(=O)c2ccco2)c1)c1ccccc1	none | Gli-Sufu confirm inactive | SufuKO cytotox inactive | Wnt3a counter inactive
COc1ccc(C2CC(c3ccccc3)=NN2S(=O)(=O)c2ccc(C)cc2)c(OC)c1 (centres undefined)	none | Gli-Sufu confirm inactive | SufuKO cytotox 37 | Wnt3a counter inactive
C[C@H]1CN([C@@H](C)CO)C(=O)Cc2cc(NC(=O)CCC(F)(F)F)ccc2O[C@H]1CN(C)S(=O)(=O)c1ccc(F)cc1	none (no result: aSyn UTR inh)
Cc1cc(C)n2nc(SCC(=O)c3cc(C)n(-c4cc(C)on4)c3C)nc2n1	none | Gli-Sufu confirm 52.0 | SufuKO cytotox 29.7 | Wnt3a counter 33.5
Cc1ccc(C2N(c3ccccc3)C(=S)N3CCCN23)cc1 (centres undefined)	Gli-Sufu block 98.9 | Gli-Sufu confirm inactive | SufuKO cytotox inactive | Wnt3a counter inactive
CCCCNCCCOc1cccc(Cl)c1Cl	Gli-Sufu block 62.2 (no result: CSC inhib) | Gli-Sufu confirm inactive | SufuKO cytotox inactive | Wnt3a counter inactive
COC(=O)c1cc(Br)c(=O)n(Cc2cccnc2)c1	none
C=CCNC(=O)c1ccc2c(=O)n(CCCN3CCCC3=O)c(=S)[nH]c2c1	none
COc1ccc(CCNS(=O)(=O)c2ccc(-n3cnnn3)cc2)cc1OC	none
CCOC(=O)NC1CCc2cc(OC)c(OC)c(OC)c2-c2ccc(SC)c(=O)cc21 (centres undefined)	Gli-Sufu block 55.2 (no result: CSC inhib, aSyn UTR inh, Jurkat NFkB inh, Mdm2-MdmX inh, 697 NFkB inh) | Gli-Sufu confirm 56.3 | SufuKO cytotox 67.5 | Wnt3a counter 26.1
CCN(CC)S(=O)(=O)c1ccc(S(=O)(=O)N2CCCC(C(=O)NC3CC3)C2)cc1 (centres undefined)	Gli-Sufu block 59.7 (no result: CSC inhib) | Gli-Sufu confirm 45.9 | SufuKO cytotox inactive | Wnt3a counter inactive
O=C(COc1ccccc1)Nc1ccc(OC(F)(F)C(F)F)c(NC(=O)COc2ccccc2)c1	Gli-Sufu block 60.6 | Gli-Sufu confirm inactive | SufuKO cytotox inactive | Wnt3a counter inactive
CC(=O)OCC1=C(C(=O)O)N2C(=O)C(NC(=O)c3ccc(COc4ccc(Cl)cc4)o3)C2SC1 (centres undefined)	none | Gli-Sufu confirm inactive | SufuKO cytotox inactive | Wnt3a counter inactive
Cc1ccc(-c2csc(N3CCC[C@@H]3C(=O)NCCn3c(-c4ccncc4)nc4ccccc43)n2)cc1	none
Cc1cccc(/C=N/NC(=O)C[n+]2ccccc2)c1	none (no result: CSC inhib, aSyn UTR inh)
Cc1c(CCOC(=O)CC23CC4CC(CC(C4)C2)C3)sc[n+]1Cc1ccccc1	none | Gli-Sufu confirm 58.4 | SufuKO cytotox 32.1 | Wnt3a counter inactive
COc1cccc(N=c2oc3ccc(OC)cc3cc2-c2nc3ccccc3[nH]2)c1	none
CCOCCCNc1nc2c(C)cccn2c(=O)c1/C=C1\SC(=S)N(CC(C)C)C1=O	none
CC(C)(C)[C@H]1COC(=O)[C@H](NC(=O)OCC2c3ccccc3-c3ccccc32)C/C=C\C[C@@H](CC(=O)N(CCO)Cc2ccccc2)C(=O)N1	Gli-Sufu block 58 (no result: CSC inhib, aSyn UTR inh) | Gli-Sufu confirm 52 | SufuKO cytotox inactive | Wnt3a counter inactive
COc1ccc(Cn2c(C)nc3ccc([N+](=O)[O-])cc3c2=O)cc1	Gli-Sufu block 60.9 | Gli-Sufu confirm inactive | SufuKO cytotox inactive | Wnt3a counter inactive
Cc1ccc(CNC(=O)C23CN(Cc4ccccc4)CC2C(c2ccc([N+](=O)[O-])cc2)=NO3)o1 (centres undefined)	Gli-Sufu block 98.3 | Gli-Sufu confirm inactive | SufuKO cytotox inactive | Wnt3a counter inactive
COC(=O)[C@]1(C)N[C@H](CN(C)C(=O)C2CCCCC2)[C@@H]2C(=O)N(C)C(=O)[C@@H]21	none (no result: CSC inhib, aSyn UTR inh)
COc1ccc(S(=O)(=O)NCC(c2ccc(F)cc2)N2CCOCC2)cc1Br (centres undefined)	none (no result: CSC inhib, aSyn UTR inh)
COC(CN1C(=O)C(O)=C(C(C)=O)C1c1ccccn1)OC (centres undefined)	none
COc1cc(C(=O)NC(=S)N(C)Cc2ccccc2)cc(OC)c1OC	none

High-throughput results (PubChem)
